From PubChem BioAssay AID372 (MTDP, 2006)
In all, about 100,000 compounds went through this assay and about 770 (0.77%) were called active. The sample holds actives, similar compounds and a random draw of the others, so the mix is not that of the screen. A number with no mark means an inactive call. Cut-off read from the data, not from the text of the source: active = inhibition above about 50%; inactive = the rest.

The compounds below were run against Gag-Pol polyprotein (Human immunodeficiency virus type 1 group M subtype B (isolate HXB2)) (UniProt P04585) (assay: RNase H inhibition, HIV 1 Gag Pol polyprotein, FRET biochemical assay, screening (AID 372)). Conditions: HIV-1 RT RNase H, FRET RNA/DNA substrate fluorescence; at 10 µM; hits give high values.

SMILES	inhibition
Cc1cc2c(c(=O)o1)C(c1cccs1)C(C#N)=C(N)O2 (stereo not given)	4%
COc1ccc(/C(C)=N/NC(=O)c2ccncc2)c(OC)c1OC	5%
CCOc1ccc(C(=O)NC(=S)Nc2ccc(Cl)c(-c3nc4ccc(C)cc4o3)c2)cc1Cl	18%
COCCOC(=O)c1ccc(NC(=O)C(C)Oc2ccc(Cl)cc2C)cc1 (stereo not given)	11%
COc1ccc(OC)c(C2NC(=S)NC(C)=C2C(=O)OCCc2ccccc2)c1 (stereo not given)	21%
COc1ccc(Cl)cc1C(=O)Nc1sc(C)c(C)c1C#N	74% (active)
O=C(NCc1ccco1)c1ccc(-c2cc(Cl)ccc2Cl)o1	31%
COc1ccc(N2C(=O)/C(=C/c3ccc(-c4ccccc4[N+](=O)[O-])o3)SC2=S)cc1	26%
COC(=O)C1=C(C)N=c2s/c(=C\c3ccccc3Cl)c(=O)n2C1c1ccccc1Cl (stereo not given)	20%
COc1cc(C(=O)NN2C(=O)/C(=C/c3ccccc3)SC2=S)ccc1O	4%
Cc1sc(NC(=O)c2ccccc2C(=O)O)c(C#N)c1C	3%
Cc1cc(C(=O)Nc2ccc(S(=O)(=O)Nc3nccs3)cc2)ccc1[N+](=O)[O-]	6%
COc1ccc(NC(=O)/C(C#N)=C\c2cn(CC(=O)O)c3ccccc23)cc1	0%
CCOC(=O)C1=C(c2ccccc2)S/C(=C2/C(=S)C(C)(C)Nc3ccc(C(c4ccccc4)(c4ccccc4)c4ccccc4)cc32)S1	27%
COc1ccc(S(=O)(=O)Nc2cccc(C(F)(F)F)c2)cc1	0%
C=CCOc1ccccc1/C=N/NC(=O)c1cccc(I)c1	10%
COC(=O)c1cc(C(=O)N2CCC(C(=O)OC)CC2)cc([N+](=O)[O-])c1	7%
O=C(/C=C/c1ccccc1Cl)c1c(-c2ccccc2)c2cc(Br)ccc2[nH]c1=O	49%
COc1cc(C=O)ccc1OCCOc1cccc(C)c1C	12%
O=C(Nc1nc(-c2ccc(Br)cc2)cs1)c1ccc([N+](=O)[O-])cc1	37%
O=c1[nH]c(=S)n(-c2ccc(Br)cc2)c(O)c1/C=C1\C=Nc2ccccc21	20%
CCc1ccc2[nH]c3nc(NN)nnc3c2c1	5%
O=C(Nc1nnc(-c2ccc3c(c2)OCO3)s1)c1sc2ccccc2c1Cl	5%
COc1cccc(/C=C2/SC(=S)N(CCC(=O)Nc3nnc(C)s3)C2=O)c1	7%

SMILES	inhibition
O=C(Cn1c(NCCO)nc2ccccc21)c1cccc(Br)c1	3%
O=C(/C=C/c1ccccc1)C1=C(O)C(=O)N(c2ccccc2)C1c1cccc([N+](=O)[O-])c1 (stereo not given)	10%
COc1ccc(/C=N/OCC(=O)N2CCN(C(c3ccccc3)c3ccccc3)CC2)cc1OC	45%
COc1cc(-c2nc3sc4c(c3c(=O)[nH]2)CCCC4)ccc1OCc1cccc(F)c1	56% (active)
Cc1ccc2oc(-c3ccc(Cl)c(NC(=S)NC(=O)c4ccc(Cl)cc4)c3)nc2c1	48%
O=S(=O)(NCCSCc1ccccc1)c1ccc(Cl)cc1	15%
O=C1C=CC(=NS(=O)(=O)c2ccccc2)C=C1	56% (active)
CC1CCN(C(=O)CN2C(=O)c3cccc4cccc(c34)C2=O)CC1	7%
Cc1cc2nn(-c3ccc(Cl)cc3)nc2cc1NC(=O)c1ccccc1Br	52% (active)
O=C(Nc1ccc(-c2nc3cc(Cl)ccc3o2)cc1)c1sc2ccccc2c1Cl	41%
O=C(N/N=C/c1ccc(Cl)c([N+](=O)[O-])c1)c1ccccn1	11%
O=C(NC(=S)Nc1ccc2oc(-c3cccc(Cl)c3)nc2c1)c1ccc(F)cc1	18%
Clc1cccc(Cl)c1OCCCN1CCCC1	7%
O=C(Cc1ccc(Cl)cc1)Nc1ccc2oc(-c3ccc(F)cc3)nc2c1	54% (active)
CC(=O)C(=Nc1ccc(C)cc1C)NNc1ccc(Cl)c(C(N)=O)c1	11%
COc1cc(/C=C2\SC(=S)N(Nc3ccccc3)C2=O)cc(OC)c1OC	4%
O=C(N/N=C/c1ccc([N+](=O)[O-])cc1)c1cc(-c2ccc3ccccc3c2)n[nH]1	50% (active)
COC(=O)c1c(C)oc2cc(Br)c(OC(=O)c3cccc([N+](=O)[O-])c3)cc12	0%
Cc1cc(Cl)ccc1OC(=O)c1ccc(Br)cc1	34%
Cc1ccc(-c2nc3ccccc3s2)cc1NC(=O)c1cc(I)ccc1Cl	15%
CC(C)(C)c1ccc(C(=O)NCCSc2ccc(Cl)cc2)cc1	19%
Cc1cc2ncn(CC(O)COc3ccc(C(=O)O)cc3)c2cc1C (stereo not given)	0%
Cc1cc(/C=N/NC(N)=S)c(C)n1-c1ccc(Cl)cc1	23%
COc1ccc(C(=O)Nc2ccc3nn(-c4ccc(C)c(Cl)c4)nc3c2)cc1[N+](=O)[O-]	53% (active)

SMILES	inhibition
Cc1cc(-c2ccc(C)o2)c(C#N)c(SCC(=O)c2ccccc2)n1	1%
COc1cccc(COc2cc3oc(=O)c4c(c3cc2Cl)CCCC4)c1	12%
O=C(Nc1ncccc1Cl)C1CCCO1 (stereo not given)	18%
CCOc1ccc(-n2sc3c(c2=S)-c2ccc(OC)cc2NC3(C)C)cc1	2%
O=C(/C=C/c1ccco1)Nc1ccc2nn(-c3ccc(Cl)cc3)nc2c1	50% (active)
O=C(N/N=C/c1ccc2ccccc2c1)c1ccc(O)c(O)c1	73% (active)
COc1ccc(/C=C/C(=O)N2c3ccc(C)cc3-c3c(ssc3=S)C2(C)C)cc1OC	57% (active)
N#C/C(=C\c1ccc(Sc2ccccc2)o1)c1ccccc1	52% (active)
COc1ccc(-c2csc(/C(C#N)=C\Nc3cc(Cl)ccc3Cl)n2)cc1OC	40%
O=C(N/C(=C/c1cccc(Br)c1)C(=O)N1CCOCC1)c1ccccc1	5%
O=C(Nc1ccc2oc(-c3ccc(F)cc3Cl)nc2c1)c1cc(Cl)ccc1Cl	18%
NNC(=O)c1cc(C(=O)O)nc2ccc(Br)cc12	6%
Cc1cc([N+](=O)[O-])ccc1NC(=O)c1ccccc1	11%
Cc1cc([N+](=O)[O-])ccc1-c1ccc(C(=O)Nc2ccc3oc(-c4ccccc4)nc3c2)o1	15%
COc1cc(/C=C2\SC(N)=NC2=O)ccc1OCc1cccc2ccccc12	52% (active)
O=C1NC(=S)NC(=O)C1=Cc1ccc(-c2ccc(Cl)cc2[N+](=O)[O-])o1	42%
CN1C(=O)CS/C1=N/S(=O)(=O)c1ccc([N+](=O)[O-])cc1	10%
O=C1c2ccccc2C(=O)N1CC(O)Cn1c2ccc(Br)cc2c2cc(Br)ccc21 (stereo not given)	16%
Oc1ccc(Br)cc1-c1nc(-c2ccccc2)c(-c2cccs2)[nH]1	9%
Clc1ccc(C2C=C(c3cccs3)Nc3nnnn32)cc1 (stereo not given)	3%
O=S(=O)(N=Nc1c(O)[nH]c2ccc(Br)cc12)c1cccc2ccccc12	9%
COc1cccc(OCCOc2ccc(Br)cc2/C=C2/SC(=S)NC2=O)c1	55% (active)
O=C(N/N=C/c1ccc(Cl)c([N+](=O)[O-])c1)c1cc2ccccc2o1	59% (active)
Cc1cccc(NC(=S)NC(=O)/C=C/c2ccccc2)c1	6%

SMILES	inhibition
O=C(/C=C/c1ccc2c(c1)OCO2)NCc1ccc(Cl)cc1Cl	11%
CCOC(=O)c1cnn2c(C(F)(F)F)c3c(nc12)-c1ccccc1CC3	7%
Cc1cc(C)cc(OCCNC(=O)c2ccccc2C)c1	5%
Cc1cccc(OC(=O)c2cccc([N+](=O)[O-])c2)c1	6%
CC(=O)C1=C(Nc2ccc(Br)cc2)CC(C)(O)C(C(C)=O)C1c1ccc([N+](=O)[O-])cc1 (stereo not given)	4%
O=c1nc(/C=C/c2ccc(-c3ccc(Cl)c([N+](=O)[O-])c3)o2)cc(C(F)(F)F)[nH]1	54% (active)
O=C(N/N=C/c1ccc(O)c(O)c1)c1ccc(Br)cc1	41%
CC1CCCN(C2=NC(=O)/C(=C\c3cccc(O)c3)S2)C1 (stereo not given)	12%
CC1=C(C#N)C(c2ccccc2C(F)(F)F)C2=C(CCCC2=O)N1 (stereo not given)	12%
COC(=O)C1=C(C)N(Cc2ccccc2)C(=O)/C1=C\c1c(Cl)cccc1Cl	47%
CCOC(=O)c1cc(Br)c(Cl)cc1[N+](=O)[O-]	10%
COc1ccc(OC)c(N(CC(=O)NCC(C)C)S(C)(=O)=O)c1	0%
N#CC(C#N)=Cc1cn(-c2ccccc2)nc1-c1cc2ccccc2oc1=O	56% (active)
COc1ccc(/C=C2\SC(=NCc3ccccc3)N(Cc3ccccc3)C2=O)cc1OC	54% (active)
COc1ccc(C2CC(c3ccc(Cl)cc3)=NN2c2nc(-c3ccc(C)cc3)cs2)cc1OC (stereo not given)	3%
Cc1cc(C)c(S(=O)(=O)Nc2cc(Br)c(O)c3ccccc23)c(C)c1	18%
CCC1CCc2c(sc(NC(=O)c3cc([N+](=O)[O-])ccc3Cl)c2C(N)=O)C1 (stereo not given)	14%
O=C1NC(=S)S/C1=C\c1ccc(O)c(O)c1	78% (active)
CC1SC(c2cccc(Cl)c2)NC1=O (stereo not given)	0%
NC1=NC(=O)/C(=C/c2ccc(OC(=O)c3ccc(Cl)c(Cl)c3)cc2)S1	18%
NC(=O)c1c(/N=C/c2cc(Cl)cc(Cl)c2O)sc2c1CCCC2	11%
O=C(Nc1c(C(=O)Nc2ccc(Br)cc2)cnn1-c1ccccc1)c1ccco1	8%
COc1ccc(N=CC2=C(O)CC(c3ccccc3)CC2=O)cc1OC (stereo not given)	0%
